The whole screen tested about 48,000 compounds, of which about 13,000 (27%) showed an effect of 50% or more. The list shows a part of the results.
Each compound was assayed on Wolbachia pipientis (assay: Anti-Wolbachia Cell-Based Screen). Settings: 5 µM.
Assay type: functional
Set-up: scale not given: in the data most compounds retested in dose-response had high values

Row | Structure (SMILES) | Percent Effect [%]
1 | CCCN1CCCn2nc(CNC(=O)CC(C)n3ccnc3C)cc2C1 (stereo unspecified) | -9.141
2 | COC(=O)c1cccn1C1CCN(S(=O)(=O)c2ccccc2)CC1 | 89.91
3 | Cc1ccc(CNC(=O)C2c3c(ncn3C(C)C)CCN2S(C)(=O)=O)o1 (stereo unspecified) | -24.24
4 | CCC(CC)CS(=O)(=O)NC(=O)C1CCC1 | -17.91
5 | COc1cccc(COCC(=O)N2CCCC(n3cccn3)C2)c1 (stereo unspecified) | 17.54
6 | COC(=O)C(C)(C)NC(=O)c1cnc(C(C)(C)C)s1 | -1.472
7 | O=C1OCCCN1Cc1nc(-c2ccc(N3CCCCC3)cc2)no1 | -4.946
8 | Cc1ccc(C)c(CN2C[C@H]3CC[C@@H]2CN(C(=O)c2cccnc2)C3)c1 | 3.177
9 | COc1cccc(CN(C)C(C)c2nccs2)c1OCCn1ccnc1 (stereo unspecified) | -3.505
10 | CC(C)Sc1nnnn1C1CCCC1 | -35.1
11 | COCCOc1ccc(NC(=O)N2CCCC2c2cc(C)no2)cn1 (stereo unspecified) | -1.531
12 | O=S(=O)(NCc1ccccc1Cn1cncn1)C1CCCC1 | 4.456
13 | CCOc1ccc2[nH]c(=O)c(CN3CCC(O)CC3)cc2c1 | -5.024
14 | CCCc1n[nH]c(C2CN(C(=O)c3ccc(C)[nH]c3=O)CCO2)n1 (stereo unspecified) | 101.9
15 | COc1ncccc1C(=O)N1CCCC1c1nc(-c2ccccc2)no1 (stereo unspecified) | -0.6104
16 | CCn1nc2c(cc1=O)CN(CC(=O)Nc1cc(C)no1)CC2 | -6.307
17 | CNC(=O)c1nc2c(s1)CCN(C(=O)c1ccc(OC)cc1)CC2 | -5.332
18 | CCN(CC)CCNc1ncc(-c2cc(C)no2)c(-c2ccoc2C)n1 | -6.629
19 | Cc1ccc(CSc2ncc(Br)c(C(=O)O)n2)cc1 | 104.9
20 | CCN1CC2(CC1=O)CN(C(C)=O)CCN(C(=O)NC)C2 (stereo unspecified) | 104.3
21 | O=C(O)C1(Oc2ccc(Cl)cc2)CCN(C2CCOCC2)CC1 | 109.8
22 | N#CCCN(Cc1cccnc1)C(=O)c1ccn(-c2ccccc2)n1 | 1.241
23 | CCCS(=O)(=O)NC(=O)c1ccc(Br)o1 | -3.964
24 | CCC1=NC2(CCC(C(=O)Nc3ccc(F)cc3)CC2)C(=O)N1C (stereo unspecified) | 104.8

Row | Structure (SMILES) | Percent Effect [%]
25 | Cn1cc(CN2CCO[C@H]3C(Cn4cccn4)CC[C@@H]32)cn1 (stereo partly specified) | 5.846
26 | Cc1ccc(C(=O)N2CCC3(CCCN(c4ccc(C)nn4)C3)C2)cn1 (stereo unspecified) | 4.152
27 | Cc1ccccc1C(C)NC(=O)CN1CCN(Cc2cccs2)CC1 (stereo unspecified) | 6.89
28 | Cc1ccccc1CN1CCCN(CCN2CCOC2=O)CC1 | 6.019
29 | CCn1cc(CN2CCCN(C(=O)c3ccco3)CC2)cn1 | 139.7
30 | Cc1cc(C)cc(CNCCS(=O)(=O)N2CCOCC2)c1 | -11.28
31 | Cc1nccn1-c1ccc(=O)n(CCNC(=O)c2ccncc2)n1 | 97.47
32 | CN1CCCC2(CCN(C(=O)Cn3ncc4ccccc4c3=O)C2)C1=O (stereo unspecified) | 88.86
33 | Cc1nc(CCN2CCC(Oc3ccccc3F)CC2)cs1 | -0.6309
34 | CNC(=O)N1CCC2(CC1)CNc1ccc(F)cc12.Cl | 2.564
35 | COC(=O)c1sccc1NC(=O)C1CCCN1C(=O)c1ccco1 (stereo unspecified) | -17.58
36 | CCN1CCOC(CNc2nccc(OC)n2)C1 (stereo unspecified) | 1.918
37 | c1cncc(OCCCNC2COc3ccccc3C2)c1 (stereo unspecified) | 107.3
38 | COc1cc(S(=O)(=O)Nc2cn[nH]c2)ccc1Br | 20.8
39 | O=C(Cn1cc(NC(=O)c2ccc(F)cc2F)cn1)NC1CCCC1 | 5.692
40 | COc1c(CNCc2cccc(Cn3cncn3)c2)c(C)nn1C | 94.36
41 | CCC(CNC(=O)c1ccccc1Br)N1CCc2ccccc2C1 (stereo unspecified) | -9.585
42 | O=C(NCCNC(=O)C1CCCCC1)NCCn1cccc1 | 0.3641
43 | NC(=O)C1CN(C(=O)NCC2(c3ccc(F)cc3)CCC2)CCO1 (stereo unspecified) | 2.915
44 | CCCN1CCN(C(=O)Cn2nc(C(F)(F)F)c(Br)c2C2CC2)CC1 | 112.9
45 | COc1ccc2c(C)c(C(=O)NC3CCOCC3)oc2c1 | -11.52
46 | CCCN(Cc1ccccc1)Cn1nc(C)c2c(C)onc2c1=O | 10.45
47 | CN(Cc1cccc(C(F)(F)F)c1)Cc1nc(-c2cnccn2)no1 | -14.23
48 | Cn1cc(C2CCCN2C(=O)c2cn(-c3ccccc3)nn2)cn1 (stereo unspecified) | 82.94

Row | Structure (SMILES) | Percent Effect [%]
49 | O=C(O)c1ccnc(-c2ccnc(NCCc3cscn3)n2)c1 | 6.299
50 | CN(Cc1ccccc1Cl)C(=O)c1cc(CN2CCC(O)CC2)on1 | -7.03
51 | CCN1CCN(C[C@@H]2CN(c3ncc(Cl)cc3F)C[C@@H]2CO)CC1 | 3.895
52 | O=C(c1ccsc1)N1CC[C@H]2C[C@@H](c3nnc(C4CC4)o3)O[C@@H]2C1 | 4.587
53 | CN(Cc1ccccc1F)C(=O)c1cc(Cl)c[nH]1 | 92.86
54 | c1coc(-c2nc(CN3CCn4c(nnc4C4CC4)C3)cs2)c1 | 21.52
55 | CCc1csc(C2CCCN(C(=O)c3cnc[nH]3)C2)n1 (stereo unspecified) | 106.6
56 | N#CCCN(CC1CCOC1)S(=O)(=O)c1c(F)cccc1Cl (stereo unspecified) | 4.348
57 | CCc1cnc(CN(C)C(=O)NC2CCN(C)C2=O)s1 (stereo unspecified) | 1.007
58 | Cc1cc(CN(C)C(=O)CN2CC3(CCNCC3)OC2=O)n(C)n1 | -5.459
59 | CN(C)CCN1CC2(CCC1=O)CCN(C(=O)c1ccn(C)n1)CC2 | 6.742
60 | CN1CC(Oc2ccc(Cl)cc2)=NC(SCC(=O)Nc2ccccc2)=N1 | 25.95
61 | N#Cc1cccc(NC2CC(=O)N(CCCc3ccccc3)C2)n1 (stereo unspecified) | -4.151
62 | Cc1nn(C)c(N(C)C)c1CNCc1cccc(Cl)c1 | 10.47
63 | CCCn1ncc(C(=O)N2CCC(N3CCCCC3)CC2)c1C | -9.333
64 | Cc1nc(CC(C)C)cc(C(=O)N2C[C@@H](N(C)C)[C@H](C(C)C)C2)n1 | -16.81
65 | Cc1ccc(C2C3=C(COC3=O)Nc3[nH]nc(C)c32)cc1C (stereo unspecified) | 8.246
66 | O=C(O)C(F)(F)F.O=C(c1cccnc1)N1CCC2(CC1)CCN(c1ccsc1)C2=O | 13.97
67 | CCC(C)NC(=O)c1ccccc1-n1cnnn1 (stereo unspecified) | -7.012
68 | Cc1cn(-c2ccccc2)nc1NS(=O)(=O)c1cc(C(=O)O)cs1 | 3.492
69 | CCc1nccn1C1CCCN(C(=O)c2ccc(OC)c(OC)c2)C1 (stereo unspecified) | 97.86
70 | CCNC(=O)[C@@H]1CCCN1[C@@H](C(=O)NC)C1CC1.Cl | 7.785
71 | CCc1nnc2n1CCN(C(=O)c1cnn(C)c1C1CC1)C2 | 0.7265

From ChEMBL document CHEMBL3988442, “University of Dundee, Small-Polar-MMV Screening Library” (2021)
